The text below walks through data of PubChem BioAssay (NCATS).

Inconclusive results are not listed. Active and inactive are the calls of the source. Calls come from the whole dose curve; as a rule, active = well fitted inhibition curve with a large enough effect; inconclusive = small, poorly fitted or top-dose-only effect; inactive = flat fitted curve, though single readings scatter.

What all share (assay): qHTS profiling for inhibitors of Plasmodium falciparum proliferation (AID 504749); note: nearly all actives have a fitted effect of over 60% in size
Holding throughout (settings): P. falciparum in erythrocytes, SYBR Green DNA, 72 h; series mostly up to 28.7 µM

In one assay the test system is CP329. A digest of the protocol:
(§1)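 P. falciparum-infected erythrocytes (0.3% parasitemia, 2.5% hematocrit) incubated with compound 72 h at 37 C, 5% CO2. Parasite DNA detected by SYBR Green after lysis, overnight at room temperature; normalised to 0.29 uM artemisinin and DMSO.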

The test system of another assay is CP335. A digest of the protocol: as §1
In the next assay the test system is DFO2036. An outline of the steps: as §1
The test system of a further assay is DIV14. A digest of the protocol: as §1
The next assay relates to DIV30. An outline of the steps:
as §1

A further assay concerns Dd2. An outline of the steps:
as §1

The next assay concerns ECU. An outline of the steps:
as §1

The next assay relates to FAB9. A digest of the protocol:
as §1

The test system of another assay is GB4. A digest of the protocol:
as §1

In a further assay the test system is HB3. A digest of the protocol:
as §1

In the next assay the test system is ICS. A digest of the protocol:
as §1

The subject of a further assay is JCK. An outline of the steps:
as §1

Another assay concerns N140. An outline of the steps:
as §1

A further assay concerns P93_24. An outline of the steps:
as §1

In a further assay the test system is P94_40. An outline of the steps: as §1
A further assay relates to PAD. A digest of the protocol:
as §1

In another assay the test system is PC15. An outline of the steps:
as §1

The subject of the next assay is PC26. A digest of the protocol:
as §1

A further assay relates to PC49. A digest of the protocol: as §1
The subject of the next assay is DIV17. A digest of the protocol:
as §1
Potency is the fitted concentration of half-maximal effect.

As for `c1cc2c(c(N3CCNCC3)c1)OCCO2`, the Potency entry in the assay with CP329, in the assay with CP335, in the assay on DFO2036, with DIV14, in the assay on DIV30 and in the assay on Dd2 was “inactive” each time. The Potency entry in the assay with ECU, with FAB9, in the assay on GB4, in the assay on HB3, with ICS and with JCK was “inactive” in each case. Also, the Potency result in the assay with N140, in the assay with P93_24, in the assay on P94_40, in the assay with PAD, in the assay on PC15 and in the assay on PC26 was “inactive” throughout. Moreover, the Potency result in the assay with PC49 was “inactive”.
Regarding `O=C1NCN(c2ccccc2)C12CCN(CCCOc1ccc(F)cc1)CC2`, the Potency entry in the assay on CP329, in the assay on ECU, in the assay on FAB9, in the assay on HB3 and in the assay with JCK was “inactive” in each case. The Potency was 8.49 µM (active) with DIV14, 8.91 µM (active) with Dd2, 6.75 µM (active) with GB4 and 8.91 µM (active) with P93_24.
Consider `CC(C)(O)C(Cl)(Cl)Cl`, for which the Potency is 2.39 µM (active) with CP335; 3.55 µM (active) with DFO2036; 1.51 µM (active) in the assay on DIV14; 1.51 µM (active) in the assay on DIV17; 5.36 µM (active) with DIV30; 2.51 µM (active) in the assay with Dd2. The Potency in the assay on ECU is 3.98 µM (active); in the assay with FAB9 it was 7.94 µM (active); in the assay with GB4 it was 2.69 µM (active); with HB3, 2 µM (active); with ICS, 0.891 µM (active); in the assay with JCK, 11.2 µM (active). The Potency with N140 was 2.51 µM (active); in the assay with P93_24, 2.24 µM (active); with P94_40 it was 2.51 µM (active); with PAD it was 3.55 µM (active); in the assay with PC15, 2.24 µM (active); in the assay with PC26 it was 8.49 µM (active). Besides, the Potency with PC49 was 7.08 µM (active).
Turning to `C#C[C@]1(O)CC[C@H]2[C@@H]3CCC4=CC(=O)CCC4=C3C=C[C@@]21CC`, the Potency in the assay with DIV14 was 4.26 µM (active); with DIV17, 5.36 µM (active); in the assay with ECU, 11.2 µM (active); in the assay on HB3, 10 µM (active); in the assay on ICS it was 8.91 µM (active); in the assay on PC15 it was 6.31 µM (active). Besides, the Potency in the assay on PC26 was 6.01 µM (active); in the assay with PC49, 8.91 µM (active). In addition, the Potency entry in the assay on JCK was “inactive”.
Consider `CN1C(=O)[C@@H](NC(=O)c2cc3ccccc3[nH]2)N=C(c2ccccc2)c2ccccc21`, for which the Potency was 12 µM (active) in the assay on DIV14; 10.7 µM (active) in the assay on DIV17; 11.2 µM (active) in the assay on Dd2; 10 µM (active) with ECU; 15.1 µM (active) in the assay on GB4; 8.91 µM (active) in the assay with ICS. In addition, the Potency in the assay with P94_40 is 11.2 µM (active). Moreover, the Potency result in the assay with FAB9, in the assay on JCK, in the assay with PC15 and in the assay on PC49 was “inactive” in each case.
`N#Cc1nn(-c2c(Cl)cc(C(F)(F)F)cc2Cl)c(N)c1S(=O)C(F)(F)F` (centres undefined): the Potency was 7.57 µM (active) in the assay on CP329; 13.5 µM (active) in the assay on CP335; 4.78 µM (active) in the assay on DIV14; 7.57 µM (active) in the assay with DIV17; 9.53 µM (active) in the assay with DIV30; 7.57 µM (active) with GB4. Moreover, the Potency in the assay on ICS was 5.62 µM (active); in the assay with N140, 7.94 µM (active); in the assay on PC15 it was 12.6 µM (active); in the assay on PC26 it was 9.53 µM (active). The Potency entry with PC49 was “inactive”.
Turning to `CC(Cc1ccccc1)NCc1ccccc1Cl` (centres undefined), the Potency result in the assay on CP329, in the assay on DFO2036, with ECU, in the assay on FAB9, in the assay with HB3 and with JCK was “inactive” in each case. Further, the Potency entry in the assay with PC15 and in the assay on PC49 was “inactive” throughout. Moreover, the Potency in the assay on Dd2 is 12.6 µM (active).
Regarding `COc1ccc(C(=O)N2CCCC2=O)cc1`, the Potency result in the assay with CP329, in the assay on CP335, with DFO2036, in the assay with DIV14, with DIV30 and with Dd2 was “inactive” throughout. Moreover, the Potency result in the assay with ECU, in the assay with FAB9, in the assay with GB4, in the assay with HB3, in the assay on ICS and with JCK was “inactive” in each case. For the same molecule, the Potency result in the assay with N140, with P93_24, in the assay with P94_40, in the assay on PAD, in the assay with PC15 and in the assay on PC26 was “inactive” each time. In addition, the Potency entry in the assay with PC49 is “inactive”.
As for `Cc1c(Cl)c(=O)oc2cc(OP(=O)(OCCCl)OCCCl)ccc12`, the Potency is 12 µM (active) in the assay on CP329; 10 µM (active) with DFO2036; 8.49 µM (active) in the assay on DIV14; 10 µM (active) with ECU; 12 µM (active) in the assay on GB4; 11.2 µM (active) with HB3. Also, the Potency in the assay on ICS was 11.2 µM (active); in the assay on N140, 8.91 µM (active); with P93_24 it was 11.2 µM (active); with P94_40, 6.31 µM (active). The Potency result with FAB9, with PC15 and with PC49 was “inactive” each time.
Regarding `CNC(=O)Oc1cccc2ccccc12`, the Potency entry with CP329, with CP335, with DFO2036, in the assay with DIV17, in the assay on DIV30 and in the assay on Dd2 was “inactive” throughout. For the same molecule, the Potency entry in the assay on ECU, in the assay with FAB9, in the assay on HB3, with JCK, in the assay on N140 and in the assay with PC49 was “inactive” in each case. The Potency in the assay with P94_40 was 12.6 µM (active).
For `CN1CCc2cc(Cl)c(O)cc2[C@H]2c3ccccc3CC[C@@H]21`, the Potency was 8.49 µM (active) in the assay on CP335 and 10 µM (active) with Dd2. Moreover, the Potency entry with FAB9, with JCK, in the assay with PAD, in the assay with PC15 and with PC49 was “inactive” each time.
`O=C(NC(=O)c1c(F)cccc1F)Nc1cc(Cl)c(OC(F)(F)C(F)C(F)(F)F)cc1Cl` (centres undefined): the Potency result with CP329, with DIV14, with DIV17, in the assay with DIV30, in the assay on FAB9 and in the assay on GB4 was “inactive” in each case. The Potency entry with JCK, in the assay on PC15 and in the assay on PC26 was “inactive” each time. The results for the Potency in the assay on P93_24 and in the assay on P94_40 were 8.91 µM (active) and 12.6 µM (active), respectively.
Consider `Clc1ccc(CO/N=C(\Cn2ccnc2)c2ccc(Cl)cc2Cl)c(Cl)c1`, for which the Potency in the assay with CP335 is 6.01 µM (active); in the assay on DFO2036, 3.98 µM (active); in the assay on DIV14 it was 1.51 µM (active); with DIV17 it was 1.9 µM (active); in the assay with DIV30, 3.38 µM (active); with Dd2 it was 4.47 µM (active). The Potency is 2.24 µM (active) in the assay with ECU; 1.69 µM (active) in the assay on GB4; 7.94 µM (active) in the assay with HB3; 1.12 µM (active) in the assay with ICS; 2.24 µM (active) with N140; 2.24 µM (active) with P93_24. Further, the Potency with P94_40 was 2.82 µM (active); with PAD, 2.51 µM (active); in the assay on PC15, 3.16 µM (active); with PC26, 4.26 µM (active).
For the molecule `Nc1ccc(N)cc1`, the Potency result with CP329, with Dd2, in the assay on HB3, with JCK and in the assay on PC49 was “inactive” each time. The Potency with DIV14, in the assay with DIV17 and with GB4 was 15.1 µM (active) throughout.
Regarding `COCC(=O)N(c1c(C)cccc1C)C(C)C(=O)OC` (centres undefined), the Potency result in the assay on CP329, with CP335, with DIV14, with DIV17, in the assay on DIV30 and in the assay on Dd2 was “inactive” in each case. The Potency result in the assay on FAB9, in the assay with GB4, in the assay with HB3, in the assay with ICS, with JCK and with PC15 was “inactive” each time. Also, the Potency entry in the assay with PC26 and in the assay on PC49 was “inactive” each time.
Consider `OC(c1ccccc1)(c1ccccc1)C1CCNCC1`, for which the Potency entry with CP329, in the assay with CP335, in the assay with DFO2036, in the assay with Dd2, in the assay on ECU and in the assay with FAB9 was “inactive” each time. For the same molecule, the Potency result in the assay on GB4, with HB3, with JCK, in the assay on N140, in the assay with P93_24 and in the assay with P94_40 was “inactive” throughout. In addition, the Potency result in the assay with PAD and with PC26 was “inactive” in each case.
Regarding `CN1C(=O)CN=C(c2ccccc2)c2cc([N+](=O)[O-])ccc21`, the Potency result with CP329, in the assay on DFO2036, in the assay on DIV14, in the assay with DIV17, in the assay on DIV30 and with Dd2 was “inactive” each time. Moreover, the Potency result with ECU, in the assay on FAB9, with GB4, in the assay with ICS, in the assay on JCK and in the assay on N140 was “inactive” in each case. The Potency entry in the assay with P93_24, with P94_40, in the assay with PAD, in the assay on PC15, in the assay on PC26 and in the assay with PC49 was “inactive” in each case.
For `CNC(=O)NC(O)C(Cl)(Cl)Cl` (centres undefined), the Potency result with CP329, with CP335, in the assay on DFO2036, in the assay with DIV17, in the assay with DIV30 and in the assay on Dd2 was “inactive” throughout. Also, the Potency entry in the assay on ECU, in the assay with FAB9, in the assay on GB4, in the assay with HB3, with ICS and with JCK was “inactive” throughout. Besides, the Potency result with N140, in the assay with P93_24, with P94_40, with PAD, in the assay on PC15 and with PC26 was “inactive” throughout. The Potency entry with PC49 was “inactive”.
